Experimental data taken from PubChem BioAssay (Tox21).
“And” between values parts separate entries of the source, which are not always exact repeats. Equal values may be shown once. Results filed as inconclusive are left out. Where a call stands in place of a potency, no number is given. The source holds several records for some structures; these can differ, active in one and inactive in another. The source made the active and inactive calls. Calls follow the shape of the dose curve; as a rule, active = well fitted inhibition curve with a large enough effect in the repeat runs; inconclusive = weak or mixed curves; inactive = flat fitted curve, though single readings scatter.
Potency is read from the fitted curve at half-maximal effect.

Assay: qHTS assay to identify small molecule HDAC inhibitors (AID 1259364); also: nearly all actives have a fitted effect of over 45% in size; as to activity change, negative = inhibition: top concentration of the series differs between compounds
Details: HCT-116 HDAC-Glo I/II luminescence, 2 h; series mostly up to 92.4 µM; activity change, negative = inhibition: at the top concentration
Text: U.S. Tox21 Program National Center for Advancing Translational Sciences [NCATS] NIH Chemical Genomics Center [NCGC] U.S. Environmental Protection Agency [EPA] National Institutes of Environmental Health Sciences [NIEHS] National Toxicology Program [NTP] U.S. Food and Drug Administration [FDA] Tox21 Assay Overview: Histone deacetylases (HDACs) are a group of epigenetic enzymes that regulate gene expression by histone deacetylation. HDACs are capable of introducing epigenetic modifications and such aberrations contribute to the onset and progression of several human diseases, thus making HDACs a popular therapeutic target. For identifying endogenous class I/II HDAC inhibitors a homogenous, luminogenic HDAC I/II cell based assay was used to measure the relative activity of class I and II HDACs from cells. Wild type HCT-116 cells were used to screen Tox21 libraries for identifying class I/II HDAC inhibitors.
Tox21 Assay Protocol Summary: HCT-116 cells were dispensed at 1,500 per well in 5uL of culture medium into white solid bottom 1536-well plates (Greiner Bio-One, Monroe, NC) using a Multidrop Combi (Thermo Scientific, Waltham, MA) dispenser. The assay plates were incubated at 37 C and 5% CO2 for an overnight, and then 23nL of compounds dissolved in DMSO and positive control were transferred using a Pintool station (Wako, San Diego, CA). The assay plates were incubated at 37C and 5% CO2 for 2hr. After compound treatment, 4uL of HDAC-Glo reagent (Promega Corporation, Madison, WI) was added to each well of the assay plates using Flying Reagent Dispenser (FRD, Aurora Discovery, San Diego, CA) and incubated the assay plates at room temperature for 30min. The luminescence signal was quantified using a ViewLux plate reader (Perkin Elmer, Shelton, CT).
For `OCC(O)CO`, the Potency was “inactive”. With `C#CCOS(=O)OC1CCCCC1Oc1ccc(C(C)(C)C)cc1` (stereo not given) the Potency was “inactive”. With `CCN(CC)C(=O)/C(Cl)=C(\C)OP(=O)(OC)OC` the Potency was “inactive”. For `CN(C)c1ccc(C(=O)c2ccc(N(C)C)cc2)cc1`, the Potency was “inactive and 48.6 µM (active)”. With `Nc1c(Cl)cc([N+](=O)[O-])cc1Cl` the Potency was “inactive”. With `N#CC(Br)Br` the Potency was “inactive”. For `C=CCc1ccc(OC)cc1`, the Potency was “inactive”. With `CCC(C)c1ccc(O)cc1` (stereo not given) the Potency was “inactive”. With `CC(C)(c1cc(Cl)c(O)c(Cl)c1)c1cc(Cl)c(O)c(Cl)c1` the Potency was “inactive”. In the case of `CC(C)=CC1C(C(=O)OCc2coc(Cc3ccccc3)c2)C1(C)C` (stereo not given), the Potency is reported as “inactive”. In the case of `CCC(=O)O[C@H]1CC[C@H]2[C@@H]3CCC4=CC(=O)CC[C@]4(C)[C@H]3CC[C@]12C`, the Potency is reported as “inactive”. In the case of `NNC(N)=S`, the Potency is reported as “inactive”. For `CC(C)N(C(=O)SCC(Cl)=C(Cl)Cl)C(C)C`, the Potency was “inactive”. For `CCN(CC)C(=O)SCc1ccc(Cl)cc1`, the Potency was “inactive”. In the case of `O=C(NC(=O)c1c(F)cccc1F)Nc1ccc(Cl)cc1`, the Potency is reported as “inactive”. In the case of `c1ccc(P(c2ccccc2)c2ccccc2)cc1`, the Potency is reported as “inactive”. In the case of `Oc1cc(Cl)ccc1Cl`, the Potency is reported as “inactive”. In the case of `O=C(O)C(F)(F)C(F)(F)C(F)(F)C(F)(F)C(F)(F)C(F)(F)C(F)(F)F`, the Potency is reported as “inactive”. With `Cc1cc(C)cc(C)c1` the Potency was “inactive”. In the case of `CCOc1cc(C=O)ccc1O`, the Potency is reported as “inactive”. With `N[C@@H](Cc1ccc(N(CCCl)CCCl)cc1)C(=O)O` the Potency was “inactive”. For `CCc1cccc(CC)c1N(COC)C(=O)CCl`, the Potency was “inactive”. With `CC(C)c1ccc(CO)cc1` the Potency was “inactive”. In the case of `CCCCC(CC)COC(=O)c1ccc(C(=O)OCC(CC)CCCC)c(C(=O)OCC(CC)CCCC)c1` (stereo not given), the Potency is reported as “inactive”. For `Brc1ccc(Oc2cc(Br)c(Br)cc2Br)c(Br)c1`, the Potency was “inactive”. With `CNC(=O)N(C)c1nnc(C(C)(C)C)s1` the Potency was 27.3 µM (active). With `C#C[C@]1(O)CC[C@H]2[C@@H]3CCC4=CC(=O)CC[C@]4(C)[C@H]3CC[C@@]21C` the Potency was “inactive”. With `c1ccc(NNc2ccccc2)cc1` the Potency was 15.4 µM (active). With `CCCCN(CC)c1c([N+](=O)[O-])cc(C(F)(F)F)cc1[N+](=O)[O-]` the Potency was “inactive”. In the case of `O=c1oc2ccccc2c(O)c1C(CC(O)c1ccc(-c2ccc(Br)cc2)cc1)c1ccccc1` (stereo not given), the Potency is reported as “inactive”. With `Cc1cccc(N)c1N` the “activity change, negative = inhibition” value was -15.2% (inactive). With `Cc1ccc(OP(=O)(Oc2ccc(C)cc2)Oc2ccc(C)cc2)cc1` the Potency was “inactive”. With `COP(=S)(OC)Oc1cc(Cl)c(Cl)cc1Cl` the Potency was “inactive”. With `COP(=S)(OC)Oc1ccc([N+](=O)[O-])cc1` the Potency was “inactive”. For `N#Cc1cc(Br)c(O)c(Br)c1`, the Potency was “inactive”. For `CC(C)(OOC(C)(C)c1ccccc1)c1ccccc1`, the Potency was “inactive”. With `CCOc1cc(Oc2ccc(C(F)(F)F)cc2Cl)ccc1[N+](=O)[O-]` the Potency was “inactive”. For `Oc1ccc(-c2ccccc2)cc1`, the “activity change, negative = inhibition” value was -22.4% (inactive). With `O=[N+]([O-])c1cccc2ccccc12` the Potency was “inactive”. For `CCC(C)c1cc([N+](=O)[O-])cc([N+](=O)[O-])c1O` (stereo not given), the Potency was “inactive”.
